Consider 14 compounds from PubChem BioAssay.

As usually defined, the inhibition is the drop in the measured response relative to a control, in per cent.

SMILES strings stand for the structures. Calls of active or inactive are those of the source.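 Rule for the calls, unless noted: active = inhibition of the reporter signal at or above 50%; inactive = inhibition below 50%.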

Assay [1] can be described thus: inhibitors of TNFa-induced NFkB p65 translocation, primary screen, imaging, HUVEC, MLSMR starter and 10KST1 sets (AID 438;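 active = inhibition above 20% together with a positive visual image hit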;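 note: compound added about 3h40 before a 20 min TNFalpha stimulation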;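 for inhibition: signal is the nuclear over cytoplasmic p65 intensity ratio per well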). Particulars: HUVEC TNFa-induced p65 nuclear translocation; cell count: measured here: nuclei count (cytotoxicity indicator), at 2.08 µM; inhibition: at 2 µM, stronger effect = higher value, 0% TNFa-plus-vehicle, 100% no-TNFa wells.
The nature of assay [2]: reduction of polyQ htt aggregates in cells – imaging, exon1htt(103Q)mCFP cells, high-content imaging, primary screen (AID 483;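 active = visual image review flags a hit and inhibition of aggregation exceeds 20%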;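 note: compound exposure lasted 3 days before fixation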;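 for nuclei count: percent of the per-plate median nuclei count of sample wells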). Particulars: exon1htt(103Q)mCFP cell line, aggregate imaging, at 2 µM; inhibition of aggregation: stronger effect = higher value; nuclei count: measured here: cell count, toxicity.
The nature of assay [3]: endothelial E-selectin expression blockers – imaging, HUVEC, immunofluorescence, MLSMR starter and 10KST1 sets, primary screen (AID 487;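 active = visually confirmed hit in the image check and inhibition above 20%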;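 for inhibition: signal is fraction of cell area covered by stained E-selectin grains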;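 for nuclei count: 100% = median nuclei count of all wells on the same plate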). To be noted: HUVEC TNFalpha-induced E-selectin immunofluorescence imaging, at 2 µM; inhibition: stronger effect = higher value; nuclei count: measured here: cell number, toxicity.
Assay [4] concerns the target Voltage-gated potassium channel subunit beta-2 (Rattus norvegicus) (UniProt P62483). The experiment in a line: inhibitors of rat Kvbeta2 reductase activity – biochemical, NADPH fluorescence, primary screen (AID 622;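 active = fluorescence slope higher than the sample average by over 3 SD, cut at about -0.22 in these data, passing the limit was not always enough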;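 note: slope of raw intensity against log time taken from 70 to 1610 s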). To be noted: recombinant KvBeta, 4-cyanobenzaldehyde reduction, at 10 µM, stronger effect = higher value.
The target is the same in assay [5]. As to the kind of experiment: enhancers of rat Kvbeta2 NADPH turnover – biochemical, NADPH fluorescence, primary screen (AID 623;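 active = NADPH fluorescence slope more negative than the mean of all samples by about 3 SD, 99.7% confidence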;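 note: fluorescence intensity change per second fitted from 20 to 320 s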). Particulars: Recombinant KvBeta, NADPH fluorescence decrease slope, 10 min; at 10 µM; stronger effect = lower value.
For assay [6], the target named is Alpha-2C adrenergic receptor (Homo sapiens) (UniProt P18825). As to the kind of experiment: compounds altering alpha2C-coupled GIRK flux – cell-based, HEK293 alpha2C/GIRK1/2, thallium flux, primary screen (AID 624;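 active = fluorescence slope after compound addition differing from the mean of all screened samples at 99.7% confidence, in either direction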;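 note: slope of fluorescence ratio to pre-addition baseline per second over 15 to 24 s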). Particulars: thallium flux BTC fluorescence, at 10 µM, actives lie on both sides.
Assay [7] can be described thus: blockers of RIG-like receptor reporter activation – cell-based, Sendai virus stimulus, luciferase, 10K MLSCN set, TLR/RLR signaling modifier project, primary screen (AID 602276;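 active = inhibition at or above 50% at 10 µM; inactive = inhibition below 50%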;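 note: firefly luciferase from ISG56 promoter only with Renilla not read in this screen; 0% = Sendai virus plus DMSO and 100% = medium plus DMSO without virus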). Particulars: HEK293 RL24 IRF3 luciferase reporter, at 10 µM, stronger effect = higher value.
Assay [8] in a line: TLR3 IRF3 reporter activation blockers – cell-based, poly I:C stimulus, luciferase, 10K MLSCN set, primary screen (AID 602277). Particulars: HEK293-TLR3 RL24 IRF3 luciferase reporter, at 10 µM, stronger effect = higher value.

Sequence of Voltage-gated potassium channel subunit beta-2 (Rattus norvegicus) (P62483 whole entry, looked up): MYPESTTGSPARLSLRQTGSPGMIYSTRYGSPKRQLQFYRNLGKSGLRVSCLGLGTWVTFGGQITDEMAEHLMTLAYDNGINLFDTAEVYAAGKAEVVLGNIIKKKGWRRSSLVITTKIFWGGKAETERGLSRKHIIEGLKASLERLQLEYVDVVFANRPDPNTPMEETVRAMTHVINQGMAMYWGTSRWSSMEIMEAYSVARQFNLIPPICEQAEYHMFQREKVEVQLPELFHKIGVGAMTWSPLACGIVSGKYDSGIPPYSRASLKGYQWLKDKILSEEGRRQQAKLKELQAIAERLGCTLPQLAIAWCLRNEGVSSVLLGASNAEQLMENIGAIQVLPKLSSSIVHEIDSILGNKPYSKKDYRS
Sequence of Alpha-2C adrenergic receptor (Homo sapiens) (P18825 whole entry, looked up): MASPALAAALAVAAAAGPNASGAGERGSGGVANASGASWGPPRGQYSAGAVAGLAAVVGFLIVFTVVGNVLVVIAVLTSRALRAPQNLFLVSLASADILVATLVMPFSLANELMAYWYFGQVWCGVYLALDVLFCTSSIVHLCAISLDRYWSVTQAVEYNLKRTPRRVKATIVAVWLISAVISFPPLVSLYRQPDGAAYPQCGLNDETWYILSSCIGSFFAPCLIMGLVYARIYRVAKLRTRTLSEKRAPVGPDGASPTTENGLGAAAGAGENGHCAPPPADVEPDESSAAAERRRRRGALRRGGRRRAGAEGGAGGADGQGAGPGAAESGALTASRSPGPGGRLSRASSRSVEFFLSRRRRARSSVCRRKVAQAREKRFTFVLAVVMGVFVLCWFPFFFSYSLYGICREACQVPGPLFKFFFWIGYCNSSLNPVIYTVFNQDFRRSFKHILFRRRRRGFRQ

Take `Cc1ccc(C)c(C(=O)CC2(O)C(=O)Nc3ccccc32)c1` (centres undefined): in assay [1], the cell count is 602. For the same compound, the inhibition in assay [1] is -11% (inactive); in assay [3], -108% (inactive); in assay [7], 3.23% (inactive); in assay [8], -1.7% (inactive). The inhibition of aggregation in assay [2] was 23.6% (inactive). The nuclei count stood at 62.9% in assay [2] and 126% in assay [3]. The fluorescence slope in assay [4] is -0.416 (inactive). Also, the NADPH fluorescence slope in assay [5] was -3.2e-05 (inactive). The slope in assay [6] was 0.00493 (inactive).
On to `Cn1c(SCC(=O)N2CCOCC2)nnc1-c1cnccn1`, for which the cell count in assay [1] stood at 656. In addition, the inhibition in assay [1] was 1% (inactive); in assay [3] it was -36.3% (inactive); in assay [7], 3.04% (inactive); in assay [8], 21.7% (inactive). Besides, the inhibition of aggregation in assay [2] is -11.1% (inactive). Also, the nuclei count was found to be 122% in assay [2] and 114% in assay [3]. The fluorescence slope in assay [4] was -0.396 (inactive). For the same compound, the NADPH fluorescence slope in assay [5] was 8e-06 (inactive). Moreover, the slope in assay [6] is 0.00449 (inactive).
Consider `CN(C)CCN1C(=O)C(O)=C(C(=O)c2cc3ccccc3o2)C1c1ccc(N(C)C)cc1` (centres undefined), for which the cell count in assay [1] was found to be 577. Also, the inhibition in assay [1] is 5.8% (inactive); in assay [3], 23.3% (inactive); in assay [7], 7.8% (inactive); in assay [8], 27.2% (inactive). Further, the inhibition of aggregation in assay [2] is 11.6% (inactive). The nuclei count in assay [2] amounted to 95.2%; in assay [3], 109%. Besides, the fluorescence slope in assay [4] is -0.549 (inactive). Also, the NADPH fluorescence slope in assay [5] was -2.9e-05 (inactive). Also, in assay [6], the slope was 0.00711 (inactive).
As to `CSc1nc(C)c(C(=O)Nc2ccccc2)c(C)c1C#N`, the cell count in assay [1] was determined as 761. The inhibition is -11.2% (inactive) in assay [1], -40.9% (inactive) in assay [3], 16.8% (inactive) in assay [7] and 18.5% (inactive) in assay [8]. Also, the inhibition of aggregation in assay [2] is -5.9% (inactive). Besides, the results for the nuclei count in assay [2] and in assay [3] were 103% and 118%, respectively. Further, the fluorescence slope in assay [4] is -0.483 (inactive). Moreover, the NADPH fluorescence slope in assay [5] was -2.5e-05 (inactive). In addition, the slope in assay [6] was 0.00491 (inactive).
Regarding `O=C(CN1C(=O)c2ccccc2S1(=O)=O)NCc1ccccc1Cl`, in assay [1], the cell count worked out at 698. For the same compound, the inhibition in assay [1] is 4.2% (inactive); in assay [3], -45.6% (inactive); in assay [7], 9.36% (inactive); in assay [8], 22.5% (inactive). Moreover, in assay [2], the inhibition of aggregation was 8.6% (inactive). For the same compound, the nuclei count in assay [2] was found to be 106%; in assay [3], 108%. In assay [4], the fluorescence slope was -0.599 (inactive). Also, the NADPH fluorescence slope in assay [5] is -1.3e-05 (inactive). In assay [6], the slope was 0.0066 (inactive).
Consider `O=c1c2ccccc2c(/C=N/n2cnnc2)c(O)n1-c1ccccc1`, for which, in assay [1], the cell count came out at 408. Also, the inhibition in assay [1] was -1.9% (inactive); in assay [3] it was -12.2% (inactive); in assay [7] it was -3.33% (inactive); in assay [8], 6.58% (inactive). Besides, the inhibition of aggregation in assay [2] was -43% (inactive). Further, the nuclei count in assay [2] was 58.6%; in assay [3], 101%. Also, in assay [4], the fluorescence slope was -0.102 (active). In addition, the NADPH fluorescence slope in assay [5] was -7.7e-05 (inactive). Further, the slope in assay [6] was 0.00664 (inactive).
On to `COc1ccc(S(=O)(=O)Cc2ccc(C(=O)NCCc3ccc(S(N)(=O)=O)cc3)o2)cc1`, for which, in assay [1], the cell count came to 686. Also, the inhibition was 0.6% (inactive) in assay [1], -51.1% (inactive) in assay [3], 9.1% (inactive) in assay [7] and 28.2% (inactive) in assay [8]. Besides, the inhibition of aggregation in assay [2] is 41.2% (active). The results for the nuclei count in assay [2] and in assay [3] were 71.5% and 114%, respectively. Moreover, in assay [4], the fluorescence slope was -0.561 (inactive). Besides, the NADPH fluorescence slope in assay [5] is -2.1e-05 (inactive). For the same compound, in assay [6], the slope is 0.00625 (inactive).
In the case of `Cc1nc2ccc(C(=O)c3ccccc3)cc2[nH]1`, in assay [1], the cell count was determined as 411. The inhibition in assay [1] was 7.2% (inactive); in assay [3], -8.7% (inactive); in assay [7], -30.7% (inactive); in assay [8], -56.7% (inactive). The inhibition of aggregation in assay [2] is 18.6% (inactive). Further, the results for the nuclei count in assay [2] and in assay [3] were 69.6% and 105%, respectively. Further, the fluorescence slope in assay [4] was -0.389 (inactive). Besides, the NADPH fluorescence slope in assay [5] is 2.4e-05 (inactive). In assay [6], the slope was 0.00371 (inactive).
For `O=C(C1CCCN(S(=O)(=O)c2ccc(Br)s2)C1)N1CCCCCC1` (centres undefined), the cell count in assay [1] amounted to 217. Moreover, the inhibition in assay [1] was -1.9% (inactive); in assay [3], 30.6% (inactive); in assay [7] it was 2.37% (inactive); in assay [8] it was 13.4% (inactive). In addition, the inhibition of aggregation in assay [2] was 5.7% (inactive). Further, the nuclei count in assay [2] stood at 75.1%; in assay [3], 31.6%. Besides, the fluorescence slope in assay [4] was -0.378 (inactive). Also, the NADPH fluorescence slope in assay [5] is -4.5e-05 (inactive). Also, the slope in assay [6] is 0.00305 (inactive).
Turning to `Cc1ccccc1-n1c(=O)c2ccccc2n2nnnc12`, the cell count in assay [1] worked out at 789. Moreover, the inhibition in assay [1] was -6.4% (inactive); in assay [3], -23.1% (inactive); in assay [7], -17% (inactive); in assay [8], -4.05% (inactive). Besides, the inhibition of aggregation in assay [2] is -0.5% (inactive). For the same compound, the nuclei count in assay [2] is 125%; in assay [3], 103%. The fluorescence slope in assay [4] was -0.517 (inactive). In assay [5], the NADPH fluorescence slope is 2.5e-05 (inactive). Also, the slope in assay [6] is 0.00577 (inactive).
As to `CSc1nc2c(c(=O)n1C)SC(C)C2` (centres undefined), the cell count in assay [1] was determined as 612. For the same compound, the inhibition in assay [1] is 8.7% (inactive); in assay [3], -32.9% (inactive); in assay [7], 4.05% (inactive); in assay [8], 31.4% (inactive). Also, in assay [2], the inhibition of aggregation is -10.1% (inactive). In addition, the nuclei count in assay [2] was 111%; in assay [3], 115%. Further, the fluorescence slope in assay [4] is -0.567 (inactive). The NADPH fluorescence slope in assay [5] was -4.8e-05 (inactive). In assay [6], the slope was 0.00545 (inactive).
`CC1Cn2c(nnc2-c2ccc(F)cc2)S1` (centres undefined): in assay [1], the cell count came out at 741. The inhibition is -17.7% (inactive) in assay [1], -40% (inactive) in assay [3], -1.17% (inactive) in assay [7] and 28.5% (inactive) in assay [8]. In assay [2], the inhibition of aggregation was -26.8% (inactive). The nuclei count is 119% in assay [2] and 101% in assay [3]. In addition, in assay [4], the fluorescence slope was -0.583 (inactive). In assay [5], the NADPH fluorescence slope is -2.2e-05 (inactive). In assay [6], the slope is 0.00604 (inactive).
On to `CC1CC(C)CN(Cc2nc3c(c(=O)n(C)c(=O)n3C)n2Cc2ccccc2Cl)C1` (centres undefined), for which, in assay [1], the cell count turned out to be 705. The inhibition in assay [1] is -16.8% (inactive); in assay [3], 37.7% (inactive); in assay [7] it was -10.4% (inactive); in assay [8] it was -1.1% (inactive). In addition, the inhibition of aggregation in assay [2] is -2.3% (inactive). Further, the nuclei count amounted to 78% in assay [2] and 88% in assay [3]. Moreover, the fluorescence slope in assay [4] was -0.482 (inactive). Moreover, the NADPH fluorescence slope in assay [5] was -4.6e-05 (inactive). In addition, the slope in assay [6] was 0.00565 (inactive).
On to `Cc1cccc2cc(C#N)c(SCCN3CCCCC3)nc12`, for which, in assay [1], the cell count worked out at 413. Further, the inhibition in assay [1] is -7.1% (inactive); in assay [3], -46.6% (inactive); in assay [7] it was 13.4% (inactive); in assay [8] it was 99% (active). Also, the inhibition of aggregation in assay [2] is -42.5% (inactive). For the same compound, the nuclei count in assay [2] and in assay [3] was 108% throughout. The fluorescence slope in assay [4] is -0.334 (inactive). Further, the NADPH fluorescence slope in assay [5] was -4.3e-05 (inactive). In assay [6], the slope is 0.00498 (inactive).
